Test [1] is described as follows: liver-stage malaria parasite load reduction – cell-based, known kinase inhibitor set, luminescence, hepatoma host viability (AID 624392).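 Note: infected cells incubated roughly two days before readout.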 Conditions: Plasmodium liver stage in hepatoma cells, luciferase luminescence, concentration not given here; liver cell % of control: measured here: host liver cell viability; parasite % of control: stronger effect = lower value.
Test [2] in a line: altered dexamethasone sensitivity, NF-kB reporter, cell-based, luciferase, IL-1B stimulus (AID 624486).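 For percent of negative control (+Dex): 100% = mean signal of vehicle control wells on the plate.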 Conditions: IL-1B + dexamethasone, luminescence; percent of negative control (+Dex): actives lie on both sides, concentration not given here; z-score: measured here: IL-1B alone, no Dex.
In test [3] the target is Cellular tumor antigen p53 (Homo sapiens) (UniProt P04637). Description: GFP-p53 level modulators in HPV16+ cells – imaging, known kinase inhibitor set, EGFP/DsRed ratio (AID 1053116).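 Note: cells exposed to compounds for 24 h at 37 °C before reading.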 Conditions: GFP-p53 stability, stronger effect = higher value; EGFP object count: measured here: GFP-p53 positive objects count.
Test [4] is described as follows: inducers of IRF3 signaling, differentiated THP-1 – cell-based, PMA-stimulated THP-1, luminescence (AID 1053176). Conditions: PMA-differentiated THP-1, IRF3 reporter luminescence; stronger effect = higher value.

The source made the active and inactive calls. The rule behind the calls is not given here.

Cellular tumor antigen p53 (Homo sapiens), sequence (P04637 whole entry, looked up): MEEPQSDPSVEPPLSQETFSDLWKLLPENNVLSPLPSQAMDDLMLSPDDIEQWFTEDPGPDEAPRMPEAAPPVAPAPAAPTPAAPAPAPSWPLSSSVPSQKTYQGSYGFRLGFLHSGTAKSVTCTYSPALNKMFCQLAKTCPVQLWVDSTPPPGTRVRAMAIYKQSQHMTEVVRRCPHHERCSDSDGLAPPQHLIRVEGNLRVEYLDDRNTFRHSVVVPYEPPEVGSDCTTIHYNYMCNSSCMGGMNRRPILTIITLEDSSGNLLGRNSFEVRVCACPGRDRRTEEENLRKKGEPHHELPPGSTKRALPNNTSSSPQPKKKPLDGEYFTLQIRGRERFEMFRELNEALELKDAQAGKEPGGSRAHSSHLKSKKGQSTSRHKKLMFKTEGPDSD

Regarding `CON=C(c1ccccc1)c1cnn(-c2ccccc2)c1N`, in test [1], the liver cell % of control is 121% and the parasite % of control is 79.3% (inactive). For the same compound, in test [2], the percent of negative control (+Dex) is 98.5% (inactive) and the z-score stood at 0.245. In test [3], the EGFP object count was 3.5 and the EGFP/DsRed ratio was 0.128 (inactive). Further, the fraction signal in test [4] was 0.0055 (inactive).

With `Cn1cc(C2=C(c3cn(CCCCCO)c4ccccc34)C(=O)NC2=O)c2ccccc21`, in test [1], the liver cell % of control worked out at 97.8% and the parasite % of control was 31.3% (inactive). Further, in test [2], the percent of negative control (+Dex) was 101% (inactive) and the z-score is -1.23. For the same compound, in test [3], the EGFP object count is 18.5 and the EGFP/DsRed ratio is 0.347 (inactive). In test [4], the fraction signal is -0.0115 (inactive).

`COc1cc(F)c(F)c(F)c1C(=O)c1cnc(NC2CCN(S(C)(=O)=O)CC2)nc1N`: in test [1], the liver cell % of control was determined as 92.2% and the parasite % of control was 450% (inactive). In addition, in test [2], the percent of negative control (+Dex) is 122% (inactive) and the z-score turned out to be 0.18. For the same compound, in test [3], the EGFP object count is 3 and the EGFP/DsRed ratio is 0.21 (inactive). Besides, the fraction signal in test [4] was -0.0095 (inactive).

Turning to `CN1CCN(c2ccc(Nc3nc(N)c(C(=O)c4ccc5c(c4)OCCO5)s3)cc2)CC1`, in test [1], the liver cell % of control is 108% and the parasite % of control is 46.7% (inactive). In test [2], the percent of negative control (+Dex) is 138% (inactive) and the z-score amounted to 3.58. Also, in test [3], the EGFP object count was determined as 4.5 and the EGFP/DsRed ratio was 0.151 (inactive). In test [4], the fraction signal is -0.018 (inactive).

With `Nc1c(C(=O)c2cccc(C#CCN3CCOCC3)c2)cnn1-c1ccc(F)cc1`, in test [1], the liver cell % of control was 159% and the parasite % of control is 75.7% (inactive). Also, in test [2], the percent of negative control (+Dex) is 120% (inactive) and the z-score is 1.29. In addition, in test [3], the EGFP object count was 2.5 and the EGFP/DsRed ratio was 0.12 (inactive). In addition, the fraction signal in test [4] is 0.0055 (inactive).

Turning to `O=C1Nc2ccc(F)cc2C1=Cc1ccc[nH]1`, in test [1], the liver cell % of control was 55.9% and the parasite % of control is 14% (inactive). In addition, in test [2], the percent of negative control (+Dex) is 136% (active) and the z-score was 4.44. In test [3], the EGFP object count was 23 and the EGFP/DsRed ratio is 0.607 (inactive). The fraction signal in test [4] is -0.014 (inactive).

Turning to `Cn1cc(C2=C(c3cccc(OCC(O)CO)c3)C(=O)NC2=O)c2cc(F)ccc21` (stereo not given), in test [1], the liver cell % of control turned out to be 125% and the parasite % of control was 31.6% (inactive). In test [2], the percent of negative control (+Dex) was 97% (inactive) and the z-score stood at 0.67. Also, in test [3], the EGFP object count amounted to 8 and the EGFP/DsRed ratio was 0.21 (inactive). Also, the fraction signal in test [4] is -0.0075 (inactive).

For `Cn1c(=O)c(Oc2cccc(F)c2)cc2cnc(NC3CCOCC3)nc21`, in test [1], the liver cell % of control was 112% and the parasite % of control is 65.8% (inactive). Besides, in test [2], the percent of negative control (+Dex) is 101% (inactive) and the z-score came to 0.78. Further, in test [3], the EGFP object count was determined as 4 and the EGFP/DsRed ratio was 0.127 (inactive). In addition, the fraction signal in test [4] was 0.0015 (inactive).

For `Cn1cc(C2=C(c3ccsc3)C(=O)NC2=O)c2ccccc21`, in test [1], the liver cell % of control was determined as 108% and the parasite % of control was 30% (inactive). Besides, in test [2], the percent of negative control (+Dex) was 92.5% (inactive) and the z-score is -0.045. In addition, in test [3], the EGFP object count worked out at 3.5 and the EGFP/DsRed ratio was 0.27 (inactive). Also, the fraction signal in test [4] is -0.0155 (inactive).

Consider `CNc1ncc2cc(Oc3ccc(F)cc3F)c(=O)n(C)c2n1`, for which, in test [1], the liver cell % of control stood at 109% and the parasite % of control was 65.3% (inactive). In addition, in test [2], the percent of negative control (+Dex) was 94.5% (inactive) and the z-score came out at 1.49. Besides, in test [3], the EGFP object count was 2.5 and the EGFP/DsRed ratio was 0.0112 (inactive). For the same compound, in test [4], the fraction signal was -0.001 (inactive).

On to `Cn1cc(C2=C(c3c4n(c5ccccc35)CCC(CN)CC4)C(=O)NC2=O)c2ccccc21` (stereo not given), for which, in test [1], the liver cell % of control came to 127% and the parasite % of control was 42.3% (inactive). Besides, in test [2], the percent of negative control (+Dex) is 94% (inactive) and the z-score is -0.165. Also, in test [3], the EGFP object count stood at 30.5 and the EGFP/DsRed ratio was 0.0801 (inactive). In test [4], the fraction signal was -0.003 (inactive).

For the compound `Nc1c(C(=O)c2ccc(CCCN3CCOCC3)cc2)cnn1-c1ccc(F)cc1`, in test [1], the liver cell % of control is 119% and the parasite % of control was 61% (inactive). Also, in test [2], the percent of negative control (+Dex) is 106% (inactive) and the z-score is 0.435. In test [3], the EGFP object count came to 2 and the EGFP/DsRed ratio was 0.0463 (inactive). The fraction signal in test [4] is 0.001 (inactive).

Consider `O=C1NC(=NCCc2cccc(Cl)c2)SC1=Cc1ccc2ncccc2c1`, for which, in test [1], the liver cell % of control turned out to be 131% and the parasite % of control is 170% (inactive). Also, in test [2], the percent of negative control (+Dex) was 89.5% (inactive) and the z-score was -0.11. In test [3], the EGFP object count came out at 15 and the EGFP/DsRed ratio is 0.216 (inactive). Further, in test [4], the fraction signal was -0.0025 (inactive).

Consider `CN1CCN(CCc2cccc(C(=O)c3cnn(-c4ccc(F)cc4)c3N)c2)CC1`, for which, in test [1], the liver cell % of control came out at 112% and the parasite % of control is 51.1% (inactive). Besides, in test [2], the percent of negative control (+Dex) is 96.5% (inactive) and the z-score was found to be 1.1. In test [3], the EGFP object count came out at 5 and the EGFP/DsRed ratio was 0.187 (inactive). Also, the fraction signal in test [4] was 0.0015 (inactive).

Regarding `CSc1c(C2=C(c3cn(C)c4ccccc34)C(=O)NC2=O)c2ccccc2n1C`, in test [1], the liver cell % of control was 96.3% and the parasite % of control was 78.1% (inactive). In test [2], the percent of negative control (+Dex) was 110% (inactive) and the z-score is 0.45. In test [3], the EGFP object count is 21 and the EGFP/DsRed ratio was 0.217 (inactive). The fraction signal in test [4] was 0.0015 (inactive).

With `N#Cc1cccc(C(=O)c2cnn(-c3ccc(F)cc3)c2N)c1`, in test [1], the liver cell % of control worked out at 102% and the parasite % of control was 61.7% (inactive). For the same compound, in test [2], the percent of negative control (+Dex) is 114% (inactive) and the z-score came out at 2.75. Also, in test [3], the EGFP object count came out at 4.5 and the EGFP/DsRed ratio was 0.122 (inactive). The fraction signal in test [4] was 0.01 (inactive).

As to `CC(Cn1ncnn1)Nc1ncc2cc(Oc3ccc(F)cc3F)c(=O)n(C)c2n1` (stereo not given), in test [1], the liver cell % of control is 111% and the parasite % of control is 71.1% (inactive). In addition, in test [2], the percent of negative control (+Dex) is 101% (inactive) and the z-score is 0.455. In test [3], the EGFP object count amounted to 1.5 and the EGFP/DsRed ratio was 0.0437 (inactive). Also, the fraction signal in test [4] is -0.003 (inactive).

Consider `Nc1c(C(=O)c2cccc(-c3ccncc3)c2)cnn1-c1ccc(F)cc1F`, for which, in test [1], the liver cell % of control was 92.7% and the parasite % of control is 53.9% (inactive). Also, in test [2], the percent of negative control (+Dex) is 102% (inactive) and the z-score was found to be 0.04. In addition, in test [3], the EGFP object count amounted to 5 and the EGFP/DsRed ratio was 0.0527 (inactive). The fraction signal in test [4] was -0.009 (inactive).

Regarding `O=C1NC(=NCCc2cccc(F)c2)SC1=Cc1ccc2ncccc2c1`, in test [1], the liver cell % of control worked out at 113% and the parasite % of control was 54% (inactive). Besides, in test [2], the percent of negative control (+Dex) is 85.5% (inactive) and the z-score was -0.65. In addition, in test [3], the EGFP object count turned out to be 5.5 and the EGFP/DsRed ratio was 0.176 (inactive). The fraction signal in test [4] is -0.018 (inactive).

In the case of `O=C1NC(=NCCc2ccccn2)SC1=Cc1ccc2ncccc2c1`, in test [1], the liver cell % of control was 170% and the parasite % of control is 32.1% (inactive). For the same compound, in test [2], the percent of negative control (+Dex) is 92.5% (inactive) and the z-score stood at 0.025. For the same compound, in test [3], the EGFP object count was determined as 5.5 and the EGFP/DsRed ratio is 0.134 (inactive). In addition, the fraction signal in test [4] is 0.0055 (inactive).

The values are drawn from PubChem BioAssay.
